This is an account of results in ChEMBL document CHEMBL3988442, “University of Dundee, Small-Polar-MMV Screening Library” (2021).

Molecules are shown by their SMILES.

In the assay the target is AMP-activated protein kinase, AMPK (Homo sapiens) (UniProt P54646+O43741+P54619+Q9UGJ0+Q9Y478+Q13131+Q9UGI9). Kind of assay: AMP-dependent Kinase enzyme assay. An in vitro enzyme assay that detects ADP turnover that is directly proportional to AMPK activity. This uses naive AMPK that is activated during the assay with MK-8722. Conditions: 30 µM. Also noted: scale not given: direction of the effect not stated beside the values. The format is functional.
For `COc1cccc(O[C@H]2CCN(c3nc(C)cc(C)n3)CC[C@@H]2O)c1`, the Percent Effect is 1.31%.

For `COc1cccc(CN2C[C@H]3CC[C@H]2C3)c1OCCN1CCOCC1`, the Percent Effect is -4.89%.

Turning to `CC(NS(N)(=O)=O)c1ccc(OCc2ccc(F)cc2)cc1` (centres undefined), the Percent Effect was found to be 3.51%.

Take `Cc1cc(C)c(C(=O)N2CCC3(CCCNC3)C2)cc1C` (centres undefined): the Percent Effect stood at 7.09%.

With `Cc1nnc(NC(=O)NCCCN2CCC(C(N)=O)CC2)s1`, the Percent Effect came to 5.59%.

Consider `O=C(NCc1nnc2n1CCC2)c1ccc(C2CCCO2)s1` (centres undefined), for which the Percent Effect was found to be 1.37%.

Consider `CNC(=O)C(c1cccc(Cl)c1)C(C)C` (centres undefined), for which the Percent Effect was -6.65%.

As to `CCc1cnc(N2CCCC(CCC(N)=O)C2)nc1` (centres undefined), the Percent Effect was -6.19%.

For the compound `COc1ccc2c(c1)OCC(C(=O)NCc1ncc3c(n1)CCC3)C2` (centres undefined), the Percent Effect was -0.599%.

Consider `O=C1OCCCN1Cc1nc(-c2ccncc2)no1`, for which the Percent Effect was -2.07%.

In the case of `CNS(=O)(=O)CC(=O)NCc1cc2c(s1)CCC(C)(C)C2`, the Percent Effect is -1.02%.

Consider `CCC(c1ccccc1)S(=O)(=O)CCO` (centres undefined), for which the Percent Effect worked out at 0.669%.

Regarding `O=C(CCN1CCCCO1)N1CC[C@H](O)[C@@H](O)C1`, the Percent Effect is -7.38%.

`CCC(C)Oc1ccc(CNCCNS(C)(=O)=O)cc1Cl` (centres undefined): the Percent Effect was determined as 5%.

For `Cc1ccccc1C(=O)NC[C@@H]1CCN(C(=O)C2(O)CCCC2)C[C@H]1O`, the Percent Effect was determined as 2.29%.

As to `Cc1nc(N)nc(C)c1CC(=O)N1CCC2(CC1)OCCCC2O` (centres undefined), the Percent Effect is 73.8%.

As to `CC(CN1CCOCC1)NC(=O)N1CCN(S(C)(=O)=O)CC1` (centres undefined), the Percent Effect came out at 8.74%.

As for `CC(C)(C)C(=O)N1CCC(c2cnc(-c3cn[nH]c3)cn2)CC1`, the Percent Effect amounted to 1.14%.

For the compound `COC(=O)CC1CCCCN1CC(=O)NCCc1ccc(F)cc1` (centres undefined), the Percent Effect is 6.06%.
